Reference: PubChem BioAssay (Tox21)
Records with an inconclusive call do not appear. The source made the active and inactive calls. Unless noted, the call rests on the fitted dose curve.

Columns and labels:
[1] = Nuclear factor erythroid 2-related factor 2/antioxidant responsive element (Nrf2/ARE) small molecule agonists: qHTS cell viability counter screen in human keratinocytes (AID 1919968; active means well fitted curve in the direction sought with a large enough effect in the repeat runs; an effect the other way counts as inactive or inconclusive; further: nearly all actives have a fitted effect of over 55% in size)
Outline: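 KeratinoSens HaCaT cells, 1,500/well, preincubated 5 h, then exposed to compounds in DMSO for 23 h at 37 C/5% CO2. Viability read as CellTiter-Fluor fluorescence after 1 h, in the same wells as the ARE-luciferase read.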

[2] = Nuclear factor erythroid 2-related factor 2/antioxidant responsive element (Nrf2/ARE) small molecule agonists: luciferase reporter gene qHTS assay in human keratinocytes (AID 1919969); further: nearly all actives have a fitted effect of over 35% in size; further: potency means the concentration at half of the fitted maximal effect
[3] = molecular target: Gonadotropin-releasing hormone receptor (Homo sapiens) (UniProt P30968); experiment: Human gonadotropin-releasing hormone receptor (GnRHR) small molecule agonists, calcium flux assay in GnRHR-HEK293 cells (AID 1920063); further: nearly all actives have a fitted effect of over 35% in size
Sequence of Gonadotropin-releasing hormone receptor (Homo sapiens) (P30968 whole entry, looked up): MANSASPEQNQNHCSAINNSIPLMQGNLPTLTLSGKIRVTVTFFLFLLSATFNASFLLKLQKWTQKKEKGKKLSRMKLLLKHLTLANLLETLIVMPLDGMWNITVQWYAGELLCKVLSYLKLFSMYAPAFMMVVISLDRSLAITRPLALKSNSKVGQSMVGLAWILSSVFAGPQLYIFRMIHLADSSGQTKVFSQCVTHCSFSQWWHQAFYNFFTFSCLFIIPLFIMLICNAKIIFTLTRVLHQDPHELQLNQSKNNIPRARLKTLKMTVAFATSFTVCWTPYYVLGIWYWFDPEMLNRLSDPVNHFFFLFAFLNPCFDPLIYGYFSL
Outline: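 HEK293 cells stably expressing human GnRHR were dye-loaded for 1 h at 37 C. Compound was added in agonist mode and fluorescence (Ex/Em 480/540) recorded kinetically for 3 min. Fifteen concentrations, triplicates.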

[4] = molecular target: KiSS-1 receptor (Homo sapiens) (UniProt Q969F8); experiment: Human kisspeptin (KISS1R) small molecule agonists, calcium flux assay in KISS1R-HEK293 cells (AID 1920064; active means well fitted curve in the direction sought with a large enough effect in the repeat runs; an effect the other way counts as inactive or inconclusive)
Sequence of KiSS-1 receptor (Homo sapiens) (Q969F8 whole entry, looked up): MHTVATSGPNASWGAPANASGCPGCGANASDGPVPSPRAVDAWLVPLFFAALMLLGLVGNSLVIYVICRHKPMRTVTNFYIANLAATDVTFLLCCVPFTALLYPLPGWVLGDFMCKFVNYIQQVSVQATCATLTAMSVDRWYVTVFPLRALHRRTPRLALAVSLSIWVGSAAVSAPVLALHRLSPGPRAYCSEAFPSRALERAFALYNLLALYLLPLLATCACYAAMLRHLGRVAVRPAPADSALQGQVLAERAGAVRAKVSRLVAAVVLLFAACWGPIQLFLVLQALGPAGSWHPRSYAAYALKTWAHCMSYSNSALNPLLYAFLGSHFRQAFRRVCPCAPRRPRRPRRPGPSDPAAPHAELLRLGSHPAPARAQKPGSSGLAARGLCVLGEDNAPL
Outline: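 HEK293 cells stably expressing human KISS1R were loaded with calcium dye for 1 h at 37 C, then given compound; fluorescence (Ex/Em 480/540) was read kinetically for 3 min. Fifteen concentrations, triplicate.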

[5] = G protein-coupled receptor (GPCR) small molecule agonists, calcium flux assay: HEK293 wild type cell line counter screen (AID 1920065)
Outline: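 Wild-type HEK293 cells plated 18 h, loaded with calcium dye 1 h at 37 C, then compounds added in agonist mode (ATP as positive control). Kinetic fluorescence Ex/Em 480/540 recorded 3 min at 1 sec intervals; 15 concentrations, triplicate.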

[6] = p53 small molecule agonists, cell-based qHTS assay with human liver microsomes (AID 1963577);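 further: p53 response element beta-lactamase reporter cells with liver microsomes plus NADPH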
Outline: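 In this qHTS, p53 response-element beta-lactamase cells receive test compound together with a microsome/NADPH activating system (0.5 mg/mL final each) and are incubated 16 h at 37 C before LiveBLAzer fluorescence detection.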

[7] = p53 small molecule agonists, cell-based qHTS assay with rat liver microsomes (AID 1963578)
Outline: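 Agonist mode in p53RE-bla reporter cells, with compounds co-incubated 16 h at 37 C alongside 0.5 mg/mL rat liver microsomes and 0.5 mg/mL NADPH (final), followed by a 2 h LiveBLAzer detection step.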

[8] = p53 small molecule agonists, cell-based qHTS assay with human liver microsomes: qHTS cell viability counter screen (AID 1963579); further: nearly all actives have a fitted effect of over 45% in size
Outline: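 Metabolically activated exposure: compounds, human liver microsomes and NADPH (0.5 mg/mL final apiece) were added to p53RE-bla cells seeded 5 h earlier, left 16 h at 37 C, and then assessed for viability by CellTiter-Glo luminescence.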

[9] = p53 small molecule agonists, cell-based qHTS assay with rat liver microsomes: qHTS cell viability counter screen (AID 1963580); further: nearly all actives have a fitted effect of over 45% in size
Outline: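 Viability is assessed in parallel with the p53 reporter read: HCT-116 p53RE-bla cells receive compounds plus rat microsomes and NADPH (0.5 mg/mL final apiece), incubate 16 h at 37 C, and then CellTiter-Glo luminescence is recorded.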

[10] = p53 small molecule agonists, cell-based qHTS assay (AID 1963582; active means well fitted activation curve with a large enough effect in the signal ratio in the repeat runs, not every such curve was filed as active; the % refers to the signal ratio)
Outline: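 p53RE-bla reporter cells, compounds added in DMSO after 5 h plating, incubated 16 h at 37 C. Beta-lactamase read via 2 h room-temperature LiveBLAzer B/G FRET substrate, fluorescence intensity.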

[11] = molecular target: Muscarinic acetylcholine receptor M1 (Homo sapiens) (UniProt P11229); experiment: Cholinergic receptor muscarinic 1 (CHRM1) small molecule antagonists, cell-based qHTS assay (AID 1963588); further: nearly all actives have a fitted effect of over 40% in size
Sequence of Muscarinic acetylcholine receptor M1 (Homo sapiens) (P11229 whole entry, looked up): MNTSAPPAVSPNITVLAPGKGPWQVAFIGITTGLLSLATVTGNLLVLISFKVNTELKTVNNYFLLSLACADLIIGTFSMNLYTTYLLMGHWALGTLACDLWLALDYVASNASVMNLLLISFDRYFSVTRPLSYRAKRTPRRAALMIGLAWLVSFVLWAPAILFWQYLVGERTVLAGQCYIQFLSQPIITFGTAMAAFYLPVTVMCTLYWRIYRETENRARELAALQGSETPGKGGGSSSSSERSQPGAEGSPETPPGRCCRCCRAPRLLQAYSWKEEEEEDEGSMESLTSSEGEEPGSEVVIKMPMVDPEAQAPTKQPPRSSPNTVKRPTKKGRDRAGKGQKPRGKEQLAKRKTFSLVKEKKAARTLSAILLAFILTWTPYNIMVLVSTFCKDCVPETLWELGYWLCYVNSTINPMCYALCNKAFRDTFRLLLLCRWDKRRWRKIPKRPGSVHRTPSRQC
Outline: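 CHRM1-CHO calcium-flux assay, antagonist mode. Cells were seeded 18 h, dye-loaded 1 h at 37 C and given compound for 5 min at RT, then acetylcholine was added at 50nM. FDSS fluorescence was read 3 min; 15 concentrations, three runs.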

[12] = molecular target: Muscarinic acetylcholine receptor M1 (Homo sapiens) (UniProt P11229); experiment: Cholinergic receptor muscarinic 1 (CHRM1) small molecule agonists, cell-based qHTS assay (AID 1963589); further: nearly all actives have a fitted effect of over 35% in size
Outline: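 CHO cells stably expressing human CHRM1 were loaded with calcium dye for 1 h at 37 C, then compound was added in agonist mode. Intracellular calcium fluorescence was followed kinetically at 1 s intervals. Fifteen concentrations were tested in three independent runs.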

[13] = cAMP Responsive Elements (CRE) small molecule agonists, cell-based qHTS assay (AID 1963590)
Outline: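 CRE-bla HEK 293T cells, 2,000/well in DMEM with 10% dialyzed FBS and 25 mM HEPES, pre-incubated 18 h at 37 C, then exposed to compound 3 h at 37 C. Beta-lactamase reporter read with LiveBLAzer B/G FRET substrate after 2 h at room temperature.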

[14] = cAMP Responsive Elements (CRE) small molecule antagonists, cell-based qHTS assay (AID 1963591; active means well fitted inhibition curve with a large enough effect in the signal ratio in the repeat runs, not every such curve was filed as active; the % refers to the signal ratio)
Outline: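 CRE-bla HEK293T cells plated 18 h, then given compound plus NKH477 at 0.25 uM final for 3 h at 37C. Beta-lactamase reporter read with LiveBLAzer B/G FRET substrate after 2 h at room temperature.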

[15] = p53 small molecule agonists, cell-based qHTS assay: qHTS cell viability counter screen (AID 1963581); further: nearly all actives have a fitted effect of over 45% in size
Outline: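 p53RE-bla HCT-116 cells, compounds added 5 h after plating and incubated 16 h at 37 C. Cytotoxicity measured in the same wells as intracellular ATP by CellTiter-Glo luminescence after 30 min at room temperature.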

[16] = molecular target: Beta-2 adrenergic receptor (Homo sapiens) (UniProt P07550); experiment: Adrenergic beta2 receptor (ADRB2) small molecule antagonists, cell-based qHTS assay (AID 1963592); further: series mostly up to about 92 µM; nearly all actives have a fitted effect of over 50% in size
Sequence of Beta-2 adrenergic receptor (Homo sapiens) (P07550 whole entry, looked up): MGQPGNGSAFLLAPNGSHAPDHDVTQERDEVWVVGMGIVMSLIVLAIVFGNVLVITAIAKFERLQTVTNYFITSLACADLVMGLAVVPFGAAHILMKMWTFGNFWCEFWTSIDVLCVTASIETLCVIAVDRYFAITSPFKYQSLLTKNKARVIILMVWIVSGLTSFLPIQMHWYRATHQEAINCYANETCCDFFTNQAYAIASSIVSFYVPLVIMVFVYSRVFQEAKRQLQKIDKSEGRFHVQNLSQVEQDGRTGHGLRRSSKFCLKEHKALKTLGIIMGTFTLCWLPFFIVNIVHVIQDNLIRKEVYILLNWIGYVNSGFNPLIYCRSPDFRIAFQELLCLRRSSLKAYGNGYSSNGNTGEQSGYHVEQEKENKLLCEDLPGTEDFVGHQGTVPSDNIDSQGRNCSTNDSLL
Outline: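 Cells (CHO, stable ADRB2 overexpression) incubated 18-20hr at 37C; compounds added from DMSO; agonist mix (1nM isoproterenol, 100uM IBMX, 25uM Ro-20-1724) added; 0.5hr RT; d2-cAMP and anti-cAMP-cryptate added; 1hr RT; 665/615 nm read.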

[17] = molecular target: D(2) dopamine receptor (Homo sapiens) (UniProt P14416); experiment: Dopamine D2 receptor (DRD2) small molecule agonists, cell-based qHTS assay (AID 1963594); further: nearly all actives have a fitted effect of over 35% in size; further: potency means the concentration at half of the fitted maximal effect
Sequence of D(2) dopamine receptor (Homo sapiens) (P14416 whole entry, looked up): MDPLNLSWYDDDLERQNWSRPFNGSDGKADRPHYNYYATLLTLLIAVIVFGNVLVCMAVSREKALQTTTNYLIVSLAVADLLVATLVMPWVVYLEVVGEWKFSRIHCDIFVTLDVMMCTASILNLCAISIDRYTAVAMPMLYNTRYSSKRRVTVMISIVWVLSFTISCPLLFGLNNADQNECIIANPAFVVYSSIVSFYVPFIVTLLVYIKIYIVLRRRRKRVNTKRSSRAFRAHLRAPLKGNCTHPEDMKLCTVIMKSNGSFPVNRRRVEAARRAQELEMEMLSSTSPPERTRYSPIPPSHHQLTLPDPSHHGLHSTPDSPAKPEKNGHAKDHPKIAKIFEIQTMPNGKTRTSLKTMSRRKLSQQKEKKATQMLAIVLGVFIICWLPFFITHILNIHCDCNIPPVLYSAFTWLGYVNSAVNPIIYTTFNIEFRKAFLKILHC
Outline: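 HEK293 cells stably expressing human DRD2, pre-treated with PDE inhibitor Ro20-1724 (0.1 mM final) and compound 10 min at room temperature, then stimulated with NKH477 (200nM […]) for 30 min. cAMP read by HTRF (665/620 nm).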

[18] = molecular target: D(2) dopamine receptor (Homo sapiens) (UniProt P14416); experiment: Dopamine D2 receptor (DRD2) small molecule antagonists, cell-based qHTS assay (AID 1963595; active means well fitted inhibition curve with a large enough effect in the signal ratio in the repeat runs, with a control signal flat; the % refers to the signal ratio)
Outline: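 Human DRD2 antagonist qHTS measuring cAMP by HTRF. The cells are exposed to compound for 10 min, then to NKH477 (200 nM) and quinpirole (12 nM) for 30 min at RT, with Ro20-1724 (0.1 mM) present throughout.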

[19] = molecular target: 5-hydroxytryptamine receptor 2A (Homo sapiens) (UniProt P28223); experiment: 5-hydroxytryptamine receptor 2A (HTR2A) small molecule antagonists, cell-based qHTS assay (AID 1963586); further: nearly all actives have a fitted effect of over 45% in size
Sequence of 5-hydroxytryptamine receptor 2A (Homo sapiens) (P28223 whole entry, looked up): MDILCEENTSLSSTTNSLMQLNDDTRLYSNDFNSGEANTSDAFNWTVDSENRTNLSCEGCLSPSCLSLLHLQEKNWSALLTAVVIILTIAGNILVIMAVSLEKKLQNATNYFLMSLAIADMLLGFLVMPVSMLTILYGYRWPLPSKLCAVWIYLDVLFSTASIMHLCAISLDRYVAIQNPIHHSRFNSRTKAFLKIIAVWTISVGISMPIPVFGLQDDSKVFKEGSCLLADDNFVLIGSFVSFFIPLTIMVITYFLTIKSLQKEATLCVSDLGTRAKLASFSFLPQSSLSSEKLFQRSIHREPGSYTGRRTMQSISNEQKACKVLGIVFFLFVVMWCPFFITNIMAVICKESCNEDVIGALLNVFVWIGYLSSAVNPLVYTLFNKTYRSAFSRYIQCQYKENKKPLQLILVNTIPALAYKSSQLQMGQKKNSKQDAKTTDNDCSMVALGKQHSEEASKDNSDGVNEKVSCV
Outline: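 Antagonist-mode intracellular calcium assay: DOI (4 nM) added after 5 min compound pre-incubation at room temperature to dye-loaded HTR2A-CHO cells. Fluorescence followed for 3 min, sampled every second.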

[20] = molecular target: 5-hydroxytryptamine receptor 2A (Homo sapiens) (UniProt P28223); experiment: 5-hydroxytryptamine receptor 2A (HTR2A) small molecule agonists, cell-based qHTS assay (AID 1963587); further: nearly all actives have a fitted effect of over 30% in size
Outline: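 CHO cells stably expressing human HTR2A, plated 18 h, loaded with calcium dye 1 h at 37 C. Agonist mode: compounds added and intracellular calcium fluorescence recorded kinetically for 2 min at 1 sec intervals.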
On the % scale 0 is the no-effect control and ±100 the full control effect.

CN(C)CCc1c[nH]c2cccc(O)c12
inactive: Potency [1] | Potency [3] | Potency [4] | Potency [5] | Potency [6] | Potency [7] | Potency [8] | Potency [9] | Potency [10] | Potency [11] | Potency [12] | Potency [13] | Potency [14]
active: Potency [2] 67.9 µM

CC1NCCOC1c1ccccc1 (stereo not drawn)
inactive: Potency [1] | Potency [2] | Potency [3] | Potency [4] | Potency [5] | Potency [6] | Potency [7] | Potency [8] | Potency [9] | Potency [15] | Potency [11] | Potency [12] | Potency [13] | Potency [14] | Potency [16] | Potency [18]
active: Potency [17] 14.1 µM

CCCCCl
inactive: Potency [1] | Potency [2] | Potency [3] | Potency [4] | Potency [5] | Potency [6] | Potency [7] | Potency [8] | Potency [9] | Potency [10] | Potency [19] | Potency [20] | Potency [11] | Potency [12] | Potency [14] | Potency [16] | Potency [17] | Potency [18]

CCOC(=O)CBr
inactive: Potency [1] | Potency [2] | Potency [3] | Potency [4] | Potency [5] | Potency [6] | Potency [7] | Potency [8] | Potency [9] | Potency [10] | Potency [19] | Potency [20] | Potency [11] | Potency [12] | Potency [13] | Potency [14] | Potency [17] | Potency [18]

CSSC
active: Potency [2] 31 µM
inactive: Potency [1] | Potency [3] | Potency [4] | Potency [5] | Potency [6] | Potency [7] | Potency [8] | Potency [9] | Potency [10] | Potency [19] | Potency [20] | Potency [11] | Potency [12] | Potency [16] | Potency [17] | Potency [18]

CC1=C(C(=O)O)N2C(=O)[C@@H](N)[C@H]2SC1
inactive: activity change, negative = cytotoxicity [1] 0.0817% [at 19 µM] | activity, positive = activation [2] -0.189% [at 19 µM] | activity change [3] 0.673% [at 11.8 µM, active compounds read high] | activation [4] 0.11% [at 15.8 µM] | activation [5] -0.375% [at 11.8 µM] | activation [6] -0.214% [at 13.5 µM] | activation [7] -0.0529% [at 13.6 µM] | activity change, negative = cytotoxicity [8] 0.455% [at 13.5 µM] | activity change, negative = cytotoxicity [9] 4.3e-05% [at 13.5 µM] | activation [10] 0.428% [at 13.5 µM] | activity, negative = inhibition [19] 25.1% [at 12.7 µM] | activation [20] 1.93% [at 15.9 µM] | activity, negative = inhibition [11] -6.26% [at 12.6 µM] | activation [13] -0.165% [at 19 µM] | activity change, negative = inhibition [16] 2.77% [at 19 µM] | activation [17] -15.4% [at 19 µM] | activity change, negative = inhibition [18] -2.19% [at 18.9 µM]

CC(Cc1ccc(OCC(=O)O)cc1)NCC(O)c1csc(C(F)(F)F)n1 (stereo not drawn)
inactive: Potency [1] | Potency [2] | Potency [3] | Potency [4] | Potency [5] | Potency [6] | Potency [7] | Potency [8] | Potency [9] | Potency [10] | Potency [19] | Potency [20] | Potency [11] | Potency [12] | Potency [13] | Potency [14] | Potency [18]
